A selection: hits, their analogues and other compounds. The true share with any hit is near 18%.
Gal4-VP16 FLuc – inhibits Gal4-VP16 luciferase reporter, ROR gamma counter-screen; Drosophila S2 Gal4-VP16 UAS-luciferase, luminescence, 20 h; Potency, µM (top dose mostly 53.6 µM), for the others: at the highest dose activity, negative = inhibition, hits mostly inhibitors; AID 2546; actives 3.5% (n = 310,000);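 also: Gal4-VP16 expression switched on by copper sulfate through the metallothionein promoter; potency is read from the fitted curve at half-maximal effect; nearly all actives have a fitted effect of over 50% in size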
DT40 TDP1 no CPT – qHTS for Inhibitors of human tyrosyl-DNA phosphodiesterase 1 (TDP1): qHTS in cells in absence of CPT | DT40 Tdp1-/- hTDP1 cells, no CPT, ATP luminescence, 48 h | Potency, µM (top dose mostly 46.2 µM), inactives show top-dose activity change, negative = growth inhibition, hits mostly inhibitors | actives 15% (n = 420,000); also: potency is read from the fitted curve at half-maximal effect; nearly all actives have a fitted effect of over 55% in size
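Camptothecin absent (DMSO only). Human TDP1-complemented DT40 knockout cells, 400 cells/well, 37 °C for minimum 48 hr; ATP measured via CellTiter-Glo, 30 min dark incubation, luminescence.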
TDP1 cell CPT – growth inhibition of DT40 Tdp1-/-;hTDP1 cells with camptothecin (screen for TDP1 inhibitors); chicken DT40 Tdp1-/-;hTDP1 cells + 20 nM CPT, ATP luminescence, 48 h; Potency, µM (doses to about 46.2 µM), for inactives: at the top dose activity change, negative = growth inhibition, hits mostly inhibitors; actives 12% (n = 420,000); also: potency is read from the fitted curve at half-maximal effect; nearly all actives have a fitted effect of over 55% in size
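Cell growth measured by CellTiter-Glo luminescence after a minimum 48 h, 37 C compound exposure with 20 nM CPT in Tdp1-knockout DT40 cells stably expressing hTDP1, seeded 400/well; qHTS titration format.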
IL1B secr inh – inhibitors of inflammasome signaling (IL-1 beta secretion). actives 4.7% (n = 360,000). activity change, % at 57.5 µM. THP-1 LPS/ATP IL-1B secretion, AlphaLISA, 16 h; stronger effect = lower value; in the data active = activity change below about -50%; inconclusive = mostly about -30% to -49%
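Secreted IL-1B measured by AlphaLISA bead assay after 16 h compound exposure of THP-1 cells; compounds (final up to 57.5 uM) added 1 h before LPS (250 ng/mL) and ATP (1.25 mM) stimulation; lower signal means less secretion.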
LDHA inh – blocks human lactate dehydrogenase A | actives 0.15% (n = 480,000) | purified LDHA, NADH/diaphorase-resazurin fluorescence; stronger effect = lower value | activity change, % (values are at about 110 or 230 µM) | P00338; in the data active = activity change below about -30%; inconclusive = mostly about -25% to -30%;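 also: plate controls were DMSO wells for no effect and wells without enzyme for full effect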
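LDH5 2 nM; NADH 0.06 mM, pyruvate 0.2 mM; 200 mM Tris pH 7.4, EDTA, Tween-20; 5 min RT. Detection: diaphorase 0.133 mg/mL + resazurin 37 µM, fluorescence ex540/em590 at 0 and 20 min; normalized to enzyme-free and DMSO wells.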
RORgamma inh – blocks mouse ROR gamma transcriptional activity; Potency, µM (series often up to 53.6 µM), without a hit: at the top dose activity change, negative = inhibition, usual class: inhibitors; actives 5.4% (n = 310,000); Drosophila S2 Gal4-RORgamma UAS-luciferase reporter, 20 h; AID 2551; also: potency is read from the fitted curve at half-maximal effect; nearly all actives have a fitted effect of over 60% in size
Target sequence (P51450 whole entry, looked up, the tested form may be a part): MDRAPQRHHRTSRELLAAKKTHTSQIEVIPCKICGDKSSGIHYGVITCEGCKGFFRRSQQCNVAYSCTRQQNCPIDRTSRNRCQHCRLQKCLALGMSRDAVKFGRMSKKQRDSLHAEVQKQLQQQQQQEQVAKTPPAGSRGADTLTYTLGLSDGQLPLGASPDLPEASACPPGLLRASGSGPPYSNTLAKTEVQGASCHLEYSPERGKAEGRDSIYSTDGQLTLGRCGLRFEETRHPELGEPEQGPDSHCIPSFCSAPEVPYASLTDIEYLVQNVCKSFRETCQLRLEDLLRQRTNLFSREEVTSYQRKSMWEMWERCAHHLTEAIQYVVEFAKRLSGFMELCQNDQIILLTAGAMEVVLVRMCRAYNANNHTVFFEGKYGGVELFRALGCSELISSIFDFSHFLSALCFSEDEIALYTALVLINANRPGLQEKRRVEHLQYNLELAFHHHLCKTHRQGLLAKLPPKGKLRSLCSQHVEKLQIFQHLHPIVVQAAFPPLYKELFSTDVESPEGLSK
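Using a luciferase readout, inhibitors were identified by reduced reporter activity in Drosophila cells coexpressing a copper-inducible Gal4–ROR gamma fusion and UAS-driven Photinus luciferase, incubated 20 hr after 700 uM copper sulfate.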
* marks the source's active call; other numbers are inactive results. Unless noted, calls follow the shape of the dose curve; as a rule, active = well fitted curve in the direction sought with a large enough effect; inconclusive = small, poorly fitted or top-dose-only effect, or another doubt; inactive = no such curve, though single readings can be large; an effect the other way counts as inactive or inconclusive. Unless noted, % is scaled to controls: 0 for no effect and ±100 for the full control effect.

Screening CC(=O)c1cccc(OCC(=O)Nc2ccccc2N2CCOCC2)c1 returned DT40 TDP1 no CPT inconclusive, TDP1 cell CPT 18µM*, IL1B secr inh inconclusive and LDHA inh -1.
For COc1ccc(C)cc1NC(=O)C(Sc1nnc(-c2ccncc2)n1-c1ccc(Cl)cc1)c1ccccc1 (stereo unspecified) the results were Gal4-VP16 FLuc -9%, DT40 TDP1 no CPT 16µM*, TDP1 cell CPT inconclusive, IL1B secr inh -59*, LDHA inh -6 and RORgamma inh 30%.
For Cc1cc(=O)oc2cc(OCC(=O)OCC(=O)Nc3ccc(OC(F)F)cc3)ccc12 the results were LDHA inh -1.
For COC(=O)c1ccc(C2c3[nH]c4ccccc4c3C[C@H]3C(=O)N(C4CCN(Cc5ccccc5)CC4)CC(=O)N23)cc1 (stereo partly specified) the results were Gal4-VP16 FLuc -11%, DT40 TDP1 no CPT inconclusive, TDP1 cell CPT inconclusive, IL1B secr inh 0, LDHA inh -1 and RORgamma inh 34%.
`Cn1ncc2c(N3CCN(c4cccc(Cl)c4)CC3)ncnc21` gave DT40 TDP1 no CPT 5.8µM*, TDP1 cell CPT inconclusive and LDHA inh -8.
NS(=O)(=O)c1cccc(NC(=O)c2cn(Cc3ccccc3)nc2-c2ccccc2)c1 was read as LDHA inh -2.
COc1ccc(CNc2nc(NCc3ccc(OC)cc3)c3ncn(C(C)C)c3n2)cc1 was read as Gal4-VP16 FLuc -24% and RORgamma inh inconclusive.
Screening COc1ccc(Nc2ccc3c(c2)=NC2(CCCCC2)[N+]=3[O-])cc1 returned Gal4-VP16 FLuc 11µM*, DT40 TDP1 no CPT 2.6µM*, TDP1 cell CPT 2.6µM*, IL1B secr inh -97*, LDHA inh 17 and RORgamma inh 11µM*.
COc1ccc(C(=O)Nn2c(SCC(=O)NCc3ccccc3)nc3ccccc3c2=O)cc1 was read as Gal4-VP16 FLuc 3%, DT40 TDP1 no CPT -10%, TDP1 cell CPT 0%, IL1B secr inh -7, LDHA inh -5 and RORgamma inh 10µM*.
Screening COc1ccccc1CNCc1cccc(Oc2ccccc2)c1 returned Gal4-VP16 FLuc 8%, DT40 TDP1 no CPT inconclusive, TDP1 cell CPT inconclusive, IL1B secr inh -83*, LDHA inh -15 and RORgamma inh -3%.
For Cn1cnc2c1c(=O)n(CCCn1nnc(-c3ccc(F)cc3)n1)c(=O)n2C the results were LDHA inh -9.
For CC(C)NC(=S)N/N=C1\CCCCC1C1CCCCC1 (stereo unspecified) the results were Gal4-VP16 FLuc 3.5µM*, DT40 TDP1 no CPT 2.9µM*, TDP1 cell CPT 5.8µM*, IL1B secr inh 0, LDHA inh 3 and RORgamma inh 1µM*.
`COc1ccc(OCC(=O)Nc2ccc(N3CCN(C(=O)c4ccccc4C)CC3)cc2)cc1` gave Gal4-VP16 FLuc -18%, DT40 TDP1 no CPT inconclusive, TDP1 cell CPT 26µM*, IL1B secr inh -22, LDHA inh 1 and RORgamma inh 28%.
`CCC(=O)OCC(=O)c1c(N)n(Cc2ccccc2)c(=O)n(C)c1=O` gave Gal4-VP16 FLuc -5%, DT40 TDP1 no CPT inconclusive, TDP1 cell CPT -25%, IL1B secr inh 25, LDHA inh -3 and RORgamma inh inconclusive.
Screening COc1cccc(-c2sc3ccc(OC)cc3c2-c2ccc(C(N)=O)cc2)c1 returned DT40 TDP1 no CPT -23%, TDP1 cell CPT inconclusive, IL1B secr inh -25 and LDHA inh -5.
Screening O=C(c1cc(-c2ccco2)[nH]n1)N1CCN(c2ccccn2)CC1 returned LDHA inh 5.
COc1ccc(NC(=O)c2cc3ccc(O)cc3o/c2=N\O)cc1 was read as Gal4-VP16 FLuc 0.1µM*, DT40 TDP1 no CPT inconclusive, TDP1 cell CPT 4.1µM*, IL1B secr inh inconclusive, LDHA inh 0 and RORgamma inh 0.063µM*.
Screening CCOC(=O)N1CCC(=NNC(=O)c2cc3ccccc3cc2O)CC1 returned Gal4-VP16 FLuc inconclusive, DT40 TDP1 no CPT -9%, TDP1 cell CPT 7%, IL1B secr inh 17, LDHA inh 14 and RORgamma inh 13µM*.
For Cc1oc2c(c1C(=O)c1ccccc1)C(=O)C(=O)c1ccccc1-2 the results were Gal4-VP16 FLuc 3.2µM*, DT40 TDP1 no CPT 1.8µM*, TDP1 cell CPT 1.2µM*, IL1B secr inh -88*, LDHA inh 33 and RORgamma inh 2.8µM*.
For COc1ccccc1N(C)S(=O)(=O)c1ccc(C(=O)Nc2nccs2)cc1 the results were DT40 TDP1 no CPT 6.5µM*, TDP1 cell CPT inconclusive, IL1B secr inh -8 and LDHA inh -1.
Cc1ccc2c(c1)-c1c(ssc1=S)C(C)(C)N2C(=O)CSC1=NCCS1 was read as Gal4-VP16 FLuc -6%, DT40 TDP1 no CPT inconclusive, TDP1 cell CPT inconclusive, IL1B secr inh -66*, LDHA inh -17 and RORgamma inh inconclusive.
Screening COc1ccc(-n2c(=O)c(-c3ccc(F)cc3)nc3cnc(OC)nc32)cc1 returned Gal4-VP16 FLuc 7%, DT40 TDP1 no CPT inconclusive, TDP1 cell CPT inconclusive and RORgamma inh -11%.
For Cc1nnc(C(=O)Nc2cccc(C(=O)NCc3ccc4c(c3)OCO4)c2)s1 the results were LDHA inh -13.
Screening Cc1oc2ccc(O)c(CN3CCCC3)c2c1C(=O)Nc1cccc(Cl)c1C returned DT40 TDP1 no CPT 21µM*, TDP1 cell CPT 16µM* and LDHA inh 1.
Screening O=S(=O)(CCSc1nc2ccccc2o1)c1nc2ccccc2s1 returned Gal4-VP16 FLuc inconclusive, DT40 TDP1 no CPT 3.7µM*, TDP1 cell CPT 4.1µM*, IL1B secr inh -99*, LDHA inh 1 and RORgamma inh inconclusive.
COc1ccc(-c2csc(NC(=O)c3ccc(OCC(=O)N4CCOCC4)c(OC)c3)n2)cc1OC was read as Gal4-VP16 FLuc -10%, DT40 TDP1 no CPT 15µM*, TDP1 cell CPT 16µM*, IL1B secr inh -94*, LDHA inh -3 and RORgamma inh 0%.
For O=C(NCC(=O)N1CCCC(C(F)(F)F)C1)c1ccccc1Br (stereo unspecified) the results were DT40 TDP1 no CPT 9%, TDP1 cell CPT 10%, IL1B secr inh -7 and LDHA inh 1.

Bioassay records: PubChem BioAssay, National Center for Advancing Translational Sciences (NCATS)
